Outcome and AC50 data for 16 compounds are collected here from PubChem BioAssay (EPA / NIEHS).

Calls of active or inactive are those of the source. The calls were made as follows: active = hit-call score of the fitted dose curve at least 0.9, where 1 is the maximum; inactive = score below 0.9.

Read-out in the assay: Bcl-2 (BAX) gene, BAX (gene 581)
The assay is described as follows: LTEA_HepaRG_BAX: Life Technologies and Expression Analysis (LTEA) Assay for Bcl-2 (BAX) gene using HepaRG (AID 2283470). The following applies: mRNA level, 48 h; actives raise or lower the signal. Here is the method:
LTEA_HepaRG is a cell based, multiplexed-readout assay that uses HepaRG, a human liver cell line, with measurements taken at 48 hours after chemical dosing on a 96-well plate.LTEA_HepaRG_BAX is one of 102 assay component(s) measured in the LTEA HepaRG cell culture assay. It is a marker of Cell proliferation, survival, death.Data from the assay component LTEA_HepaRG_BAX was analyzed into 1 endpoint. This assay endpoint, LTEA_HepaRG_BAX, was analyzed with bidirectional fitting relative to DMSO as the negative control and baseline of activity. Using a type of inducible reporter, measures of mRNA induction for gain or loss-of-signal activity can be used to understand regulation of transcription factor activity. To generalize the intended target to other relatable targets, this assay endpoint is annotated to the cell cycle intended target family, where the subfamily is Cell proliferation, survival, death.
A total of 1060 chemcials from the ToxCast library were tested in eight-point concentration-response experiments. Cell culture and cytotoxicity assays were conducted at Thermo Fisher Scientific's Custom Services facility (Madison, WI). A single lot of human HepaRG cells (Thermo Fisher Scientific, Frederick, MD) was used for the cell culture experiments. 96-well format collagen type I coated plates of human HepaRG cells were prepared using established methods. Briefly, cryopreserved HepaRG cells were thawed, plated at a density of approximately 100,000 cells/well in HepaRG Thaw, Plate, and General Purpose media (HPRG770, Thermo Fisher Scientific), and incubated for 48 hours. 0.5% DMSO was selected as vehicle control to balance the requisite need of DMSO in HepaRG cultures to maintain differentiation (for example, baseline metabolism, proportions of hepatocytes vs. cholangiocytes), while enabling further hepatic receptor pathway activation (for example, PXR and CAR) in response to chemical exposure. 48 hours after plating, the culture medium was replaced with HepaRG Serum-Free Incudtion Media. Cells were exposed to each test chemical in duplicate and maintained in CO2 incubators for another 48 hours. Chemical plates were thawed to room temperature and 200x concentrations of treatment groups were prepared. 8-point conentration-reponse curves were made with the highest exposure at 100 uM, followed by half-log dilutions, all in 0.5% DMSO. Each test plate contained variouse controls, induction positive controls (1mM phenobarbital), cytotoxicity positive controls ([…] aflatoxin B1), vehicle controls (0.5% DMSO), and total lysis controls (0.5% DMSO). Cell morphology images were taken using an Essen IncuCyte FLR automated microscope, with six 96-well plates imaged in about 24 minutes. Images were captured and exported and JPEG files. Spent culture media was transfered to black-well plates for the LDH assay, and remaining media was sorted at -80 C for later use. Cells were treated with RLT buffer and frozen until shipped for gene expression analysis. Total RNA was isolated from the cell suspension in 75 uL of Buffer RLT (Qiagen, Germantown, MD 20874) by Quintiles/Expression Analysis (Durham, NC) using a custom isolation procedure. Total RNA from each plate well was transferred to a preamplification plate. Fluidigm's 96.96 Dynamic ArrayTM (Fluidigm, Amsterdam, the Netherlands) technology was used for gene expression analyses by quantitative reverse transcription polymerase chain reaction (qRT-PCR, performed by Quintiles/Expression Analysis, Durham, NC)89. Standard TaqManTM Assays (Applied Biosystems/ThermoFisher Scientific, Foster City, CA) were used to assess the expression of 93 genes selected based on their selectivity and sensitivity to important hepatic receptors known to be modulated by environmental chemicals; importance in human hepatocyte functionality; and hepatotoxicity. […]
As to `CCCCC(CC)C(=O)O` (stereo unspecified), the compound was classed as inactive.
Turning to `O=C(CCCN1CCC(O)(c2ccc(Cl)cc2)CC1)c1ccc(F)cc1`, the AC50 is 81.1 µM (active).
On the same count and under the same terms, the same measure for `Cc1[nH]nc2c1N=C(c1ccccc1Cl)c1cc([N+](=O)[O-])ccc1N2`: 3.85 µM (active).
In the case of `CC(=O)Nc1ccc(O)cc1`, the result was inactive.
As to `OCC(CO)(CBr)CBr`, the compound was classed as inactive.
As to `CN(Cc1cnc2nc(N)nc(N)c2n1)c1ccc(C(=O)N[C@@H](CCC(=O)O)C(=O)O)cc1`, the call was inactive.
With `O=C1NS(=O)(=O)c2ccccc21`, the call was inactive.
Turning to `CS(=O)(=O)c1ccc([C@@H](CC2CCCC2)C(=O)Nc2cnccn2)cc1Cl`, the AC50 was 41.3 µM (active).
With `CCCCCCCCCCCCCCC`, the compound was classed as inactive.
Regarding `CCCCCCCCCCCCOS(=O)(=O)O`, the AC50 was 50 µM (active).
As to `CN(C)CCOC(c1ccccc1)c1ccccc1`, the result was inactive.
Regarding `N=C(N)c1ccc(OCCCCCOc2ccc(C(=N)N)cc2)cc1`, the AC50 is 6.28 µM (active).
For `CCC(C)c1ccccc1O` (stereo unspecified), the outcome was inactive.
The same measure, in the same setting: the same measure for `CCCCC=O`: “inactive”.
On the same count and under the same terms, the same measure for `O=C(c1ccccc1)c1ccccc1`: “inactive”.
`CCCCc1oc2ccccc2c1C(=O)c1cc(I)c(OCCN(CC)CC)c(I)c1`: the AC50 is 65.2 µM (active).

The term AC50 denotes the concentration at which the activity in the assay is half-maximal.
